Experimental data: PubChem BioAssay
Active and inactive are the calls of the source. Unless noted, how the calls were made is not given here.

Assays:
[1] = resazurin metabolic signal in HepG2 cells – cell-based, resazurin fluorescence, 24 h, PK04 Diversity Set, profiling panel (AID 1172); conditions: HepG2 viability, higher = more signal
[2] = budding yeast growth changes without added modifier – OD600, strain BY4716, 24 h, basal condition, primary screen (AID 1173); conditions: S. cerevisiae BY4716 growth, OD600, 24 h; higher = more signal, called active from +8 up or from −8 down
[3] = viability profiling in MM1S myeloma cells – cell-based, resazurin fluorescence, basal, 24 h, PK04 Diversity Set, profiling panel (AID 1174); conditions: higher = more signal, called active from +8 up or from −8 down;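 further: MM1S multiple myeloma cell line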
[4] = molecular target: Dihydroorotate dehydrogenase (quinone), mitochondrial (Plasmodium falciparum (isolate 3D7)) (UniProt Q08210); test: inhibition of P. falciparum DHODH – biochemical, C-terminal His tag, absorbance 600 nm, primary screen (AID 1175); conditions: PfDHODH enzyme, DCIP absorbance 600 nm; higher = more signal, called active from +8 up or from −8 down;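 further: recombinant parasite enzyme with a five histidine tag at its C terminus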
[5] = inhibition of PAO1 biofilm formation – strain PAO1, LB-PBS medium, absorbance 600 nm, primary screen (AID 1176); conditions: P. aeruginosa PAO1 growth/biofilm, A600, 12 h; higher = more signal
[6] = growth modulation of vineyard yeast isolate – strain RM11-1a, OD600, basal, 24 h, primary screen (AID 1177);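 further: cultures grown under basal conditions with no added stressor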; conditions: S. cerevisiae RM11-1a growth, OD600, 24 h; higher = more signal, called active from +8 up or from −8 down
[7] = growth of efflux-deficient E. coli DRC39 – strain DRC39, OD650, 24 h, E. coli filamentation inducers, primary screen (AID 1178);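 further: growth measured as culture turbidity by optical density at 650 nm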; conditions: E. coli DRC39 acrAB, higher = more signal, called active from +8 up or from −8 down
[8] = growth of efflux-deficient E. coli DRC39 – strain DRC39, OD650, 48 h, E. coli filamentation inducers, primary screen (AID 1179);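 further: screen aims at cell division blockers that make cells filament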; conditions: E. coli DRC39 delta-acrAB growth, higher = more signal, called active from +8 up or from −8 down
[9] = viability profiling in RPMI8226 myeloma cells – cell-based, resazurin fluorescence, basal, 24 h, PK04 Diversity Set, profiling panel (AID 1180); conditions: higher = more signal;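 further: RPMI8826 multiple myeloma cell line at 5000 cells per well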
[10] = molecular target: E3 ubiquitin-protein ligase XIAP (Homo sapiens) (UniProt P98170); test: small molecules binding XIAP protein – biophysical, small-molecule microarray, fluorescence 635 nm, primary screen (AID 1181); conditions: higher = more signal;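 further: score merges 667 nm emission and signal to noise over triplicate slides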
[11] = test system: XIP peptide (Xip251-270) binding; test: XIP fragment 251-270 binding compounds – biochemical, small-molecule microarray, fluorescence 635/667 nm, 0.1 µg/mL protein, primary screen (AID 1182); conditions: fluorescent protein binding, 635 nm, higher = more signal, called active from +8 up or from −8 down
[12] = test system: XIP peptide (Xip251-270); test: compounds binding XIP fragment 251-270 – biochemical, small-molecule microarray, fluorescence 635/667 nm, 0.5 µg/mL protein, primary screen (AID 1183); conditions: fluorescence 635 nm, higher = more signal
[13] = blood-stage malaria parasite viability loss – strain 3D7, DAPI fluorescence, 100 nL, primary screen (AID 1184);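 further: parasites grown inside human red blood cells in medium with human serum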; conditions: P. falciparum 3D7 growth, 3 d, higher = more signal
[14] = molecular target: Homeobox protein Hox-A13 (Mus musculus) (UniProt Q62424); test: disruptors of Hoxa13 oligonucleotide interaction – biochemical, fluorescence polarization, labeled oligonucleotide, primary screen (AID 1185); conditions: Hoxa13:DNA binding, 15 min, higher = more signal, called active from +8 up or from −8 down
[15] = blockers of DNA damage checkpoint Chk1 activation – imaging, HeLa, hydroxyurea, phospho-Chk1 antibody, percent positive cells, primary screen (AID 1186); conditions: hydroxyurea-induced phospho-Chk1 immunofluorescence imaging, higher = more signal
[16] = blockers of DNA damage checkpoint Chk1 activation – imaging, HeLa, hydroxyurea, phospho-Chk1 nuclear intensity, primary screen (AID 1187); conditions: hydroxyurea-induced phospho-Chk1 immunofluorescence imaging, higher = more signal

Chain of Dihydroorotate dehydrogenase (quinone), mitochondrial (Plasmodium falciparum (isolate 3D7)) (Q08210 whole entry, looked up): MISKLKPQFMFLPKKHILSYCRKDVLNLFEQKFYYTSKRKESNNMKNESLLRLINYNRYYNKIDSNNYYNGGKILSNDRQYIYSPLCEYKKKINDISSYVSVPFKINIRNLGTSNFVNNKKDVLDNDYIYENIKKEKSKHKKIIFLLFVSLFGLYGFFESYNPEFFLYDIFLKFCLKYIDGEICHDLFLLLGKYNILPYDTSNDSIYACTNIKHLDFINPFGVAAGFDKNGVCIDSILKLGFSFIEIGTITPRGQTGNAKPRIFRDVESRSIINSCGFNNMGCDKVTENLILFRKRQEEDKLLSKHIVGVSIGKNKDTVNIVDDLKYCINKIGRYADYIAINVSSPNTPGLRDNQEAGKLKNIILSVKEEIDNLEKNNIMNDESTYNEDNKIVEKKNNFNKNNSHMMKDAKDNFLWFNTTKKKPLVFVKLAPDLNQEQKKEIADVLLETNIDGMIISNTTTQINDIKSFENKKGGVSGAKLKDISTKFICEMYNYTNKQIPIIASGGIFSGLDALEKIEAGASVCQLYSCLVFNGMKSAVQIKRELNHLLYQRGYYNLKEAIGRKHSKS
Chain of E3 ubiquitin-protein ligase XIAP (Homo sapiens) (P98170 whole entry, looked up, the tested form may be a part): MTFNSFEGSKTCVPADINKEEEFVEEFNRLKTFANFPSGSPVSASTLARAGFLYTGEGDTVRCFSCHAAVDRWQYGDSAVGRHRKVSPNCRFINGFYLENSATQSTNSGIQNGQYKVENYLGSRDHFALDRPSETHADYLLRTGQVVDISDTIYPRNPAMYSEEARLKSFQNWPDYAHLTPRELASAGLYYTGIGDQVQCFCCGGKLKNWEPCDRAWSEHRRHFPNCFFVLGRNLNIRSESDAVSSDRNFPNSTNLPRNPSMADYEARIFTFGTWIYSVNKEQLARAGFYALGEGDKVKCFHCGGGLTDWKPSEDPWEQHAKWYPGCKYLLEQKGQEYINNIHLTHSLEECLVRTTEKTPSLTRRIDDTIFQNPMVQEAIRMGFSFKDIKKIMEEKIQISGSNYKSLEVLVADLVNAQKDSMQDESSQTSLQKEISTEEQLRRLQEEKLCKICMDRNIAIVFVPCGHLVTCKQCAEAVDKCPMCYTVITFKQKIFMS
Chain of Homeobox protein Hox-A13 (Mus musculus) (Q62424 whole entry, looked up): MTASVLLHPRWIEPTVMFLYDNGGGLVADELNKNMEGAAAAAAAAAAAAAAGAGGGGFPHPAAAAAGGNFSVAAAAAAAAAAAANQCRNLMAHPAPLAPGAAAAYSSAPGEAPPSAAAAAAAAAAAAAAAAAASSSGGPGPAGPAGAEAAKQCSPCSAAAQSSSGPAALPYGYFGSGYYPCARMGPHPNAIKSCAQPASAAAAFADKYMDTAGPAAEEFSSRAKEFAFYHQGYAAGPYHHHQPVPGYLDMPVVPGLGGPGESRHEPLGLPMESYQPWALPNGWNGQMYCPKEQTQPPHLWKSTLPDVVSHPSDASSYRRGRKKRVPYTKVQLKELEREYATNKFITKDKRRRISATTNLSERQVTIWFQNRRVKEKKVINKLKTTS

SMILES | z-score [1] | z-score [2] | z-score [3] | composite z-score [4] | z-score [5] | z-score [6] | z-score [7] | z-score [8] | z-score [9] | composite z-score [10] | composite z-score [11] | composite z-score [12] | z-score [13] | z-score [14] | z-score [15] | z-score [16]
COc1ccc([Si](C)(C)[C@H]2[C@H](CCO)O[C@@]3(C(=O)N(Cc4ccccc4)c4ccc(N5C(=O)COc6ccccc65)cc43)[C@@H]2C)cc1 | -0.981 | 0.0662 (inactive) | -2.72 (inactive) | 0.0861 (inactive) | 1.31 (inactive) | 3.06 (inactive) | 1.2 (inactive) | 0.433 (inactive) | -3.14 | -0.0622 | 0.577 (inactive) | 0.473 | -1.09 | -0.771 (inactive) | -0.584 (inactive) | -0.791 (inactive)
CC(=O)NCCCC[C@@H]1NC(=O)[C@@H]2C[C@H](C(=O)NCc3ccc(F)cc3)[C@H](c3ccc(O)cc3)N2C1=O | -0.0579 | -0.462 (inactive) | -0.276 (inactive) | -1.13 (inactive) | -0.226 (inactive) | -0.985 (inactive) | 0.304 (inactive) | -0.598 (inactive) | 0.473 | 0.105 | 1.64 (inactive) | 1.01 | -0.448 | -1.2 (inactive) | 0.0701 (inactive) | 0.0917 (inactive)
CCCNC(=O)[C@@]1(C)c2ccccc2C(=O)N(Cc2ccc(OC(F)(F)F)cc2)[C@H]1c1ccc(CO)cc1 | -0.0818 | -0.0169 (inactive) | -0.0521 (inactive) | 0.263 (inactive) | 0.251 (inactive) | -0.277 (inactive) | 0.484 (inactive) | 1.28 (inactive) | 0.325 | -0.0599 | 0.689 (inactive) | 0.794 | -0.775 | -3.32 (inactive) | -0.374 (inactive) | -0.473 (inactive)
C=CCOC(=O)[C@@H]1[C@H]2C(=O)O[C@H](c3ccccc3)[C@H](c3ccccc3)N2[C@H](c2ccc(OCCOC(=O)[C@H]3C[C@H]4C(=O)N[C@@H](CC(C)C)C(=O)N4[C@H]3c3cccc(OCCO)c3)cc2)[C@@]12C(=O)Nc1ccc(I)cc12 | -0.525 | -0.195 (inactive) | -0.77 (inactive) | 1.64 (inactive) | 3.38 (inactive) | 1.58 (inactive) | -0.111 (inactive) | -1.14 (inactive) | -0.747 | -0.0876 | 0.559 (inactive) | 0.824 | -1.68 | 2.41 (inactive) | 0.537 (inactive) | 0.273 (inactive)
O=C1OCC=C[C@H]2OC34C=CCN(c5ccc(Cl)cc5)C(=O)[C@H]3N(CCCO)C(=O)[C@@H]4[C@@H]12 (some centres undefined) | -0.458 | -0.857 (inactive) | -0.393 (inactive) | -0.486 (inactive) | 0.276 (inactive) | 0.123 (inactive) | 0.958 (inactive) | 0.579 (inactive) | 0.0679 | 0.0593 | 1.92 (inactive) | -0.501 | -1.39 | -2.31 (inactive) | -0.0921 (inactive) | -0.389 (inactive)
Cc1ccc(S[C@]2(C(=O)NCCCN(C)C)CC(=O)N(Cc3ccccc3)[C@@H]2c2ccc(CO)cc2)cc1 | -0.519 | -0.686 (inactive) | 0.833 (inactive) | -0.336 (inactive) | 0.317 (inactive) | -0.358 (inactive) | -0.194 (inactive) | -0.435 (inactive) | 0.63 | -0.185 | -0.712 (inactive) | 0.135 | -1.07 | -2.18 (inactive) | 0.327 (inactive) | 0.603 (inactive)
CCOC(=O)C1=CC[C@@H](c2cccc(Cl)c2)N(S(=O)(=O)c2ccc(C)cc2)[C@H]1c1ccc(C#N)cc1 | 0.697 | 2.09 (inactive) | -0.39 (inactive) | 0.21 (inactive) | 1.68 (inactive) | 0.834 (inactive) | -0.905 (inactive) | -0.314 (inactive) | -1.42 | -0.38 | 0.197 (inactive) | 0.73 | -2.12 | 1.05 (inactive) | 0.645 (inactive) | -0.118 (inactive)
O=C(NCC(O)CO)[C@@]1(Cc2ccccc2)N=C(c2ccc(OCCCO)cc2)O[C@H]1c1ccccc1 (some centres undefined) | 0.531 | -2.2 (inactive) | 0.583 (inactive) | -0.507 (inactive) | 0.41 (inactive) | -0.547 (inactive) | 2.7 (inactive) | 0.249 (inactive) | 0.391 | 0.221 | 0.502 (inactive) | 0.801 | -1.22 | -4 (inactive) | -0.607 (inactive) | -0.29 (inactive)
O=C1C2C=CC(C(O)CCc3ccccc3)N(Nc3ccccc3)C2C(=O)N1c1ccccc1 (centres undefined) | -0.999 | -0.287 (inactive) | -1.81 (inactive) | 0.228 (inactive) | 1.12 (inactive) | 0.361 (inactive) | -0.97 (inactive) | -1.18 (inactive) | -1.67 | -0.16 | 0.792 (inactive) | 0.802 | -0.467 | -3.23 (inactive) | 0.684 (inactive) | 0.448 (inactive)
COC(=O)[C@@]1(Cc2ccc(OC)cc2)[C@H]2c3cc(C(=O)N4CCCC4)n(CCc4ccccn4)c3C[C@H]2CN1C(=O)c1ccccc1 | -0.608 | 1.17 (inactive) | -1.55 (inactive) | -0.362 (inactive) | 1.5 (inactive) | 0.664 (inactive) | -0.784 (inactive) | -0.912 (inactive) | -2.73 | 0.0976 | 0.679 (inactive) | 0.864 | -1.77 | -5.3 (inactive) | -0.235 (inactive) | -0.224 (inactive)
COCC1C2CC[C@H]3C(OCc4ccc(F)cc4C(F)(F)F)OC[C@]4(C)[C@H]3C2=C(CN4C(=O)OC(C)(C)C)[C@H](C)C1COC (some centres undefined) | -0.422 | 0.236 (inactive) | -0.481 (inactive) | -0.908 (inactive) | 0.383 (inactive) | -3.23 (inactive) | -0.93 (inactive) | 0.25 (inactive) | 0.092 | -0.122 | 1.84 (inactive) | 0.761 | -1.06 | -3 (inactive) | -0.43 (inactive) | -0.0765 (inactive)
O=C(NCC(O)CO)[C@@]1(Cc2ccccc2)COC(c2ccc(OCCCO)cc2)=N1 (some centres undefined) | 0.55 | -0.339 (inactive) | -0.322 (inactive) | -0.815 (inactive) | 0.385 (inactive) | 0.0962 (inactive) | 0.187 (inactive) | 0.276 (inactive) | 0.0244 | -0.135 | -0.0623 (inactive) | 0.464 | 0.945 | -5.97 (inactive) | -0.036 (inactive) | 0.238 (inactive)
Cc1c(NC(=O)/C(C#N)=C/C=C/c2ccccc2)c(=O)n(-c2ccccc2)n1C | -0.0273 | -0.0874 (inactive) | -0.335 (inactive) | 0.316 (inactive) | 0.242 (inactive) | -0.74 (inactive) | 1.39 (inactive) | 0.0139 (inactive) | 0.161 | 0.313 | -0.3 (inactive) | 0.559 | -0.582 | -1.5 (inactive) | 0.062 (inactive) | 0.214 (inactive)
O=P(NCC1(CC2(c3ccccc3)CO2)CC1)(c1ccccc1)c1ccccc1 (centres undefined) | -0.293 | 1.19 (inactive) | -0.242 (inactive) | -0.402 (inactive) | 0.191 (inactive) | 2.7 (inactive) | -0.191 (inactive) | -0.0173 (inactive) | 0.0301 | -0.102 | 0.588 (inactive) | 0.822 | 0.561 | -3.26 (inactive) | -0.124 (inactive) | -0.208 (inactive)
